The campaign covered roughly 7,900 compounds. About 400 (5.1%) showed an effect of 50% or more. This excerpt belongs to a sample that is enriched for strong results.
Target: Parkinson's disease protein 7 (PARK7/DJ1) (human, UniProt Q99497)
Experiment: primary screen, percent inhibition; read as competition with a fluorescent probe by fluorescence polarization; higher = more effect of the substance
Conditions: 100 µM
Description: The screen was conducted using the conditions as described above in 1536-well plates (Corning 3724) with a reaction volume of 8 μL per well. The compound library containing 7887 covalent fragments was purchased at Enamine Ltd. and received as 100 mM DMSO stocks in 384 well LDV Echo plates (Labcyte LP-0200). Stock solutions of 0.26 μM PARK7 and 80 nM JYQ-107 were prepared. Using a Labcyte Echo550 acoustic dispenser, 8 nL of the DMSO stock solution of the library compounds was transferred from the source plates into the empty 1536-well screening plates to obtain a 100 μM final compound concentration. Next, PARK7 (6 μL, final concentration 0.2 μM) was dispensed using a Biotek MultiflowFX liquid dispenser and incubated for 2 h, followed by dispensing the probe JYQ-107 (2 μL, final concentration 20 nM). After 2 h incubation, the FP signal was recorded on a BMG Labtech PHERAstar plate reader (λex/em 480/520 nm). The relative loss of FP signal compared with reference controls was used to calculate the remaining enzyme activity.

Chain of Parkinson's disease protein 7 (PARK7/DJ1) (Q99497 whole entry, looked up): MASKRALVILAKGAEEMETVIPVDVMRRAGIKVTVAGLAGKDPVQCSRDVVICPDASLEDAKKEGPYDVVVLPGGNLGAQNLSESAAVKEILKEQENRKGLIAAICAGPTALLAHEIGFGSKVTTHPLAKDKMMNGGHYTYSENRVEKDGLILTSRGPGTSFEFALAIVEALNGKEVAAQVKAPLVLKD

SMILES | Inhibition %
CC1CC1C(=O)N[C@H]1CC[C@@H](CS(=O)(=O)F)C1 (stereo in doubt) | 90.9%

— paper PMC9574860, “Chemical Toolkit for PARK7: Potent, Selective, and High-Throughput” (Journal of Medicinal Chemistry, 2022)
